Assay outcomes as filed in PubChem.
HDAC3 inh: inhibitors of human histone deacetylase 3. O15379. recombinant HDAC3, fluorogenic peptide/trypsin coupled, fluorescence. inhibition, % at 8.3 µM. 320,000 tested, 0.15% active; in the data active means inhibition above about 26%, passing the limit was not always enough
VLA-4 inh: inhibition in a human VLA-4 binding assay; P13612; VLA-4 expressing cells, ligand binding flow cytometry; inhibition, % (about 7 µM as worked out from the volumes in the protocol); 330,000 tested, 0.2% active
PKD1 inh: inhibitors of human PKD1 kinase. PKD1 kinase fluorescence polarization assay. 200,000 tested, 0.056% active. inhibition, % (test concentration not listed)
LANA-H2B inh: blocks KSHV LANA binding to histone H2A/H2B; Q9QR71; inhibition, % (test concentration not listed); cell-free LANA-H2A/H2B peptide, fluorescence polarization; 320,000 tested, 0.6% active; in the data active means inhibition mostly above about 10%, no sharp cut-off; inactive means mostly below about 6.7%
GRK2 aptamer HTS: inhibitors of human GRK2 displacing RNA aptamer; bead flow cytometry, FAM-aptamer displacement from GRK2; 330,000 tested, 0.59% active; AID 488847; inhibition of aptamer binding, % at 10 µM;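 active means inhibition of aptamer binding above 40%, roughly 3 SD of noise, on plates passing a quality check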;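 further: median bead fluorescence of bound FAM aptamer so fluorescent compounds give negative values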
Target sequence (P25098 whole entry, looked up): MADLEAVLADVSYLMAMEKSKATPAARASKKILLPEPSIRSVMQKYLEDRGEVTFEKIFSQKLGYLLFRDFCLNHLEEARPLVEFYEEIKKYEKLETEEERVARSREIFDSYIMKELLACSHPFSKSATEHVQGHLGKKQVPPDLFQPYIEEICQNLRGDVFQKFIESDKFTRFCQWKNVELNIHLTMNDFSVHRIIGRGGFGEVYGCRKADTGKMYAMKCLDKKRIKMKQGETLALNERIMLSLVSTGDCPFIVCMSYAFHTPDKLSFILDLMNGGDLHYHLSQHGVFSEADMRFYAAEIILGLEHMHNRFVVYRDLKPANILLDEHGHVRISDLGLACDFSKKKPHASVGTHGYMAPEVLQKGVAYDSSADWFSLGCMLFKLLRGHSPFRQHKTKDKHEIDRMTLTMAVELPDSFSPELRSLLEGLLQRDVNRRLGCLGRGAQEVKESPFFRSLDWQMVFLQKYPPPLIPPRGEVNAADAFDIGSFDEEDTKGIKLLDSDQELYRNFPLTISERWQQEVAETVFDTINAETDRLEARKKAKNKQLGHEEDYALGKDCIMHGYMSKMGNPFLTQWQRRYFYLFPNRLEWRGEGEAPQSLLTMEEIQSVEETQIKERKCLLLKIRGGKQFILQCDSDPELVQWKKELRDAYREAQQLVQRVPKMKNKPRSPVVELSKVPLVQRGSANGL
Pemphigus Ab inh: human desmoglein-3 autoantibody binding inhibition. P32926. DSG3-coupled beads, scFv-anti-DSG3-GFP binding, flow cytometry; hits give low values. binding (percent of control), % at 10 µM. 310,000 tested, 0.48% active. AID 588358;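 active means binding more than 3 SD below its plate's average and above zero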;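 further: hits lower antibody fragment binding to DSG3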
GRK2 inh confirm: confirmation of human GRK2 inhibitors displacing RNA aptamer. bead-bound GRK2, FAM-aptamer displacement, flow cytometry. shares compounds with GRK2 aptamer HTS. aptamer displacement, % at 10 µM. 2,000 tested, 4% active;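 active means aptamer displacement above 40%, near three times the noise of non-fluorescent compounds, on plates passing quality checks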;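 further: negative values mostly reflect intrinsic compound fluorescence rather than true enhancement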
Aptamer quench: fluorescent aptamer quenching in GRK2 counter-screen dose response. Fluorescent RNA aptamer beads, flow cytometry; hits give high values. shares compounds with GRK2 aptamer HTS. fluorescence change (kMESF span), kMESF (test concentration not listed). 110 tested, under 10 active;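 active means compounds whose bead fluorescence drops by more than 37 kMESF across the dose range, marking them as dye quenchers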
Aptamer quench SP: aptamer fluorescence quenching in GRK2 counter-screen. fluorescence response (% of DMSO), % at 10 µM. shares compounds with GRK2 aptamer HTS. Carboxyfluorescein RNA aptamer on beads, flow cytometry quenching; hits give low values. 2,000 tested, under 10 active;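 active means compounds that quench the bead-bound fluorescent RNA probe, cutting fluorescence to under half of the solvent control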;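 further: counterscreen run without GRK2 so only probe quenching by compound is measured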
GRK2 confirm 2: human GRK2 inhibition confirmation, cherry pick 2. shares compounds with GRK2 aptamer HTS. bead-bound GRK2, FAM-aptamer displacement, flow cytometry. inhibition of aptamer binding, % at 10 µM. 360 tested, under 10 active;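 active means inhibition of aptamer binding above 40%, about triple the noise seen with nonglowing compounds, on plates passing quality control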;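 further: negative values mostly come from compounds that fluoresce themselves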
FAM quench SP: counter-screen for GRK2 binding hits: quenchers of fluorescent RNA aptamer | fluorescence response vs DMSO, % at 10 µM | shares compounds with GRK2 aptamer HTS | carboxyfluorescein RNA aptamer beads, flow cytometry quenching; hits give low values | 360 tested, under 10 active | AID 588494;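 active means response vs DMSO under 50%, meaning signal dropped by over half, treated as fluorescence quencher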;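 further: labelled aptamer on streptavidin beads without GRK2 as a quench counter-screen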
A number is an active result; 0 = inactive; - = not tested or not shown. Compounds with a hit are over-represented: about 1.8% of the library has one in this group of screens. Unless noted, no stated cut-off is given here; in the data, active means inhibition above about 50%; inactive means the rest.

SMILES | HDAC3 inh | VLA-4 inh | PKD1 inh | LANA-H2B inh | GRK2 aptamer HTS | Pemphigus Ab inh | others
C/C(=N\Nc1ccc(S(=O)(=O)Nc2ccc(Cl)cc2)cc1[N+](=O)[O-])c1ccc(N2CCOCC2)cc1 | 0 | 0 | 0 | 0 | 0 | 0
CC1(C)C2CC=C(/C=N/NC(=O)c3ccc(O)cc3)C1C2 (stereo unspecified) | 0 | 0 | 0 | 0 | 74 | 0 | GRK2 inh confirm=0;Aptamer quench SP=0
CN(C)CCCO[C@@H]1[C@H]2OC(C)(C)O[C@H]2O[C@@H]1[C@H](O)CO | 0 | 0 | - | 0 | 0 | 0
Cc1nc2cc(NC(=O)Nc3ccc(Br)cc3)ccc2o1 | 0 | 0 | 0 | 0 | 0 | 0
Cn1cnc(Sc2ncnc3nc[nH]c23)c1[N+](=O)[O-] | 0 | 0 | - | 0 | 96 | 0 | GRK2 inh confirm=0;Aptamer quench SP=0
O=C(NCCC1=CCCCC1)C(=O)NCCc1ccc(Cl)cc1 | 0 | 0 | 0 | 0 | 0 | 0
COc1ccc(OC)c(C2C(C#N)=C(N)Oc3cc(N)ccc32)c1 (stereo unspecified) | 0 | 0 | 0 | 0 | 0 | -
CCOC(=O)Cn1c(=NC(=O)C(C)(C)C)sc2cc([N+](=O)[O-])ccc21 | 0 | 0 | 0 | 0 | 52 | 0 | GRK2 confirm 2=0;FAM quench SP=0
Cc1ccc2nc(-c3cccs3)oc(=O)c2c1 | 0 | 0 | 0 | 0 | 0 | 0
Cc1cccc(N=[N+]([O-])c2cccc(C)n2)n1 | - | - | - | - | 0 | 0
c1ccc2c(Nc3ccc4c(c3)OCCO4)c3c(nc2c1)CCCC3 | 0 | 0 | 0 | 0 | 0 | 0
CCN(CC)CCOC(=O)C1(c2ccccc2)CCCC1 | 0 | 0 | 0 | 36 | 69 | 0 | GRK2 inh confirm=0;Aptamer quench SP=0
O=C(NCc1ccc(F)cc1)c1c2c(nc3ccccc13)CCC2 | 0 | 0 | 0 | 0 | 0 | 0 | GRK2 confirm 2=0;FAM quench SP=0
CCOC(=O)c1cnc(SCC(=O)N2CCOCC2)nc1N | 0 | 0 | 0 | 0 | 0 | 0
CCC(C)NC(=O)CNC(=O)c1nn(-c2ccc(OC)cc2)c(=O)c2ccccc12 (stereo unspecified) | 0 | 0 | - | 0 | 44 | 0 | GRK2 inh confirm=0;Aptamer quench SP=0
Cc1cc(OCC(=O)N(Cc2ccco2)c2c(N)n(Cc3ccccc3)c(=O)[nH]c2=O)ccc1Cl | 0 | 0 | - | 0 | 0 | 0 | GRK2 inh confirm=0;Aptamer quench SP=0
Cc1ccc(S(=O)(=O)N2CCOC23CCN(C(=O)c2ccccc2Br)CC3)cc1 | 0 | 0 | - | 0 | 0 | 0
CC1Nc2ncnc(N3CCN(c4ccccc4)CC3)c2N(Cc2ccc(Br)cc2)C1=O (stereo unspecified) | 0 | 0 | - | 0 | 0 | 0
CC1(C)CC(CC(=O)O)(c2ccc(F)cc2)CCO1 (stereo unspecified) | 0 | 0 | 0 | 0 | 0 | 0
COC(=O)c1ccccc1NC(=S)N(Cc1ccc2c(c1)OCO2)Cc1cc2cc(OC)ccc2[nH]c1=O | 0 | 0 | 0 | 0 | 0 | 0
Cc1cc(CNCc2cn(C)nc2-c2ccc(Oc3ccccc3)cc2)on1 | 0 | 0 | 0 | 0 | 100 | 0 | GRK2 inh confirm=0;Aptamer quench SP=0
Cc1cc(-c2cccnc2)c(C#N)c(SCC#N)n1 | 0 | 0 | 0 | 0 | 84 | - | GRK2 inh confirm=0;Aptamer quench SP=0
Cc1ccc([C@H]2C(C(=O)O)=C[C@@H](CC3CCCC3)N2S(=O)(=O)c2ccc(C)cc2)cc1 | - | 0 | - | - | 0 | 0
COc1ccc(/C=C/c2noc(-c3ccccc3O)n2)cc1 | 0 | 0 | 0 | 0 | 0 | 0
N#C/C(=N\Nc1ccc(Cl)cc1)C(=O)c1ccccc1 | 0 | 0 | 0 | 0 | 0 | 0
SMILES | HDAC3 inh | VLA-4 inh | PKD1 inh | LANA-H2B inh | GRK2 aptamer HTS | Pemphigus Ab inh | others
Cc1c(NC(=O)c2ccc(S(=O)(=O)N(C)C)cc2)cccc1-n1cnnn1 | 0 | 0 | - | 0 | 94 | 0 | GRK2 inh confirm=0;Aptamer quench SP=0
CN1CCN(S(=O)(=O)c2ccc3ccccc3c2)CC1 | 0 | 0 | 0 | 0 | 0 | 0
CCOC(=O)Nc1ccc2c(c1)C(=NO)c1ccccc1-2 | - | - | - | - | - | 0
O=C(NCCN1CCOCC1)C1CCCN(S(=O)(=O)c2ccc(F)cc2)C1 (stereo unspecified) | 0 | 0 | - | 0 | 0 | 0
Cc1ccc(C(=O)Nc2cccc(C(=O)NCc3ccccc3)c2)o1 | 0 | 0 | 0 | 0 | 0 | 0 | GRK2 inh confirm=0;Aptamer quench SP=0
Cc1ccc(-c2nn3c(C)nnc3c3ccccc23)cc1S(=O)(=O)NC(C)(C)CO | 0 | 0 | 0 | 0 | 0 | 0
Nc1c(N(Cc2ccco2)C(=O)COc2ccc(Cl)cc2)c(=O)[nH]c(=O)n1Cc1ccccc1 | - | - | - | - | - | 0
CCCOc1ccc(C2C(=O)N(C3CCCCC3)CC(=O)N2CCC)cc1OC (stereo unspecified) | 0 | 0 | 0 | 0 | 0 | 0
Cc1ccc(CCC(=O)Nc2ccc(Br)cc2)o1 | 0 | 0 | - | 0 | 0 | 0
Cn1c2ccccc2c2cc(C(=O)OCC(=O)N3CC(=O)Nc4ccccc43)sc21 | 0 | 0 | 0 | 0 | 0 | - | GRK2 inh confirm=0;Aptamer quench SP=0
O=C(NC1CCN(C(=O)c2cccc([N+](=O)[O-])c2)CC1)c1ccccc1 | 0 | 0 | - | 0 | 98 | 0 | GRK2 inh confirm=0;Aptamer quench SP=0
CCN(CC)c1ccc(NC(=O)c2cc3c(OC)cccc3[nH]2)cc1 | 0 | 0 | - | 0 | 0 | 0 | GRK2 inh confirm=0;Aptamer quench SP=0
Cc1ccc(NC(=O)CCS(=O)(=O)c2ccc3c(c2)NC(=O)C(C)S3)cc1Cl (stereo unspecified) | 0 | 0 | - | 0 | 0 | 0 | GRK2 confirm 2=0;FAM quench SP=0
